Assay outcomes: PubChem BioAssay, several laboratories
An excerpt weighted towards active compounds, which were near 1.7% of everything screened.
Vif imaging = HIV Vif self-association inhibitors, primary screen, imaging, HEK293T, single point | HEK293T cells, Vif self-association by quenched fluorescence, 24 h | inhibition, % at 7.49 µM | 340,000 tested, 0.35% active; in the data active = inhibition above about 50%, passing the limit was not always enough
N-glyco inh = increase of ERlucT glycosylation luciferase signal, primary screen, N-linked glycosylation inhibitor project, D54 ERlucT cells, luminescence, set 2 | D54 ERlucT glycosylation luciferase reporter, 24 h; percent of 100 nM tunicamycin response | reporter increase, % at 12.5 µM | 360,000 tested, 0.23% active | AID 588692, 2011;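 active = mean luciferase reporter signal, scaled so untreated is 0 and the glycosylation-blocking control 100, at or above a set limit in every replicate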;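 note: luciferase carries N-glycosylation sites so blocking glycosylation raises the light; 0% = median of neutral control wells and 100% = median of 100 nM tunicamycin wells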
aDG glyco up = activators of alpha-DG glycosylation, primary screen, uHTS, Pro5-aDG cells, AlphaScreen; alpha-DG glycosylation AlphaScreen (IIH6); 0% Pro5, 100% B10-LARGE cell signal; activation, % at 10 µM; 360,000 tested, 0.22% active;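 active = activation of at least 8% versus controls, or a plate z-score of at least 8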;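 note: Pro5 are CHO cells carrying HIG-tagged alpha-DG that lacks glycosylation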
ARNT-TACC3 inh = disruptors of ARNT/TACC3 protein interaction, primary screen, biochemical, AlphaScreen, single concentration | Transforming acidic coiled-coil-containing protein 3 (Homo sapiens), Q9Y6A5 | AlphaScreen His-ARNT PAS-B/GST-TACC3 binding, luminescence; TACC3 fragment carries E629A point mutation | inhibition, % at 9.99 µM | 390,000 tested, 0.66% active;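 active = mean inhibition of replicates at least 50% and at least half of replicates each reaching 50%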;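 note: 0% = complete ARNT plus TACC3 wells and 100% = ARNT alone without TACC3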
Cardio protect = cardioprotection against H2O2-induced cell death, primary screen, uHTS, H9c2 cells, ATPLite luminescence | 360,000 tested, 0.63% active | protection from H2O2 cell death, % at 20 µM | H9c2 cardiomyocytes, H2O2 injury protection, 2 h;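 active = compounds giving at least 50% protection of heart cells from peroxide-induced death in the single-dose screen, raw or plate-pattern-corrected value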;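 note: 0% = DMSO wells with peroxide and 100% = DMSO wells without peroxide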
ARNT Alpha ctr-1 = AlphaScreen signal interference compounds, dose response, artefact control for ARNT-TACC3 interaction inhibitor project, biochemical, luminescence, cherry-pick. shares compounds with ARNT-TACC3 inh. His-ARNT PASB-GST AlphaScreen artifact counter-screen. AC50, µM (series often up to 68 µM), without a hit: top-dose activity change, negative = signal decrease. 1,200 tested, 50% active;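 active = every separate test run was called active for a drop in luminescence, with AC50 within twice the top valid dose, actives reach about 71 µM in these data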
ARNT Alpha ctr-2 = AlphaScreen signal interference by compounds, dose response, artefact control for ARNT/TACC3 disruptor project, biochemical, dual-tagged ARNT, dry powder. shares compounds with ARNT-TACC3 inh. Dual-tagged His-ARNT PASB-GST AlphaScreen artifact counter-screen. AC50, µM. 45 tested, 70% active. AID 720564, 2013;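 active = luminescence drop, with half-maximal potency fitted within twice the sample's top valid dose, cut at about 70 µM in these data; inactive = the rest, including signal moving the wrong way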
The depositor's hits bear a star; nt = no result given; [ ] = dose if it differs, or a comment.

SMILES | Vif imaging | N-glyco inh | aDG glyco up | ARNT-TACC3 inh | Cardio protect | ARNT Alpha ctr-1 | others
O=C(Cc1ccccc1)NC(c1ccco1)c1ccc2cccnc2c1O (configuration not stated) | nt | nt | nt | nt | nt | nt | ARNT Alpha ctr-2=8.67*
C[C@@H]1CN([C@H](C)CO)C(=O)c2cccc(NC(=O)c3nc4ccccc4s3)c2O[C@H]1CN(C)S(=O)(=O)c1ccc(F)cc1 | nt | nt | nt | 7.8 | nt | nt
CC=Cc1ccc2n(c1=O)C[C@@H]1[C@@H](CO)[C@H](C(=O)N(C)C)N(CCC(F)(F)F)[C@H]21 (mixture of isomers) | nt | nt | nt | 1.1 | nt | nt
C/C(=N\NC(=O)c1cc(-c2cccs2)nc2ccccc12)c1ccccn1 | 3.4 | -13.8 | -0.5 | 72.5* | 31.2 | nt
CC(C)C(=O)NC(c1ccco1)c1ccc2cccnc2c1O (configuration not stated) | 9.9 | -10.9 | -0.8 | 53.4* | 28.1 | 28.5µM* | ARNT Alpha ctr-2=9.4*
COc1ccc(S(=O)(=O)Nc2ccc3c(c2)C(=O)N([C@H](C)CO)C[C@H](C)[C@H](CN(C)S(=O)(=O)c2ccc(C)cc2)O3)cc1 | nt | nt | nt | 51.6* | nt | -21.1%[38 µM]
COc1cc(Cl)c(NC2=CC(=O)C(=O)c3ccccc32)c(OC)c1 | 5.2 | -20.9 | 1.8 | -0.2 | -30.0 | nt
O=C(C[C@H]1CC[C@@H]2[C@H](COC[C@H](O)CN2Cc2cccc(-c3ccncc3)c2)O1)N1CCOCC1 | nt | nt | nt | -5.7 | nt | nt
CC(C)C#Cc1cnc2c(c1)C(=O)N([C@@H](C)CO)C[C@H](C)[C@@H](CN(C)Cc1cccc(F)c1)O2 | nt | nt | nt | -1.6 | nt | nt
CC(=O)c1ccc2c(c1)N(CCCN1CCC(CCO)CC1)c1ccccc1S2 | 8.4 | -1.1 | 0.8 | 0.9 | -8.0 | nt
Oc1ccc(CN2CCc3ccccc3C2)c2cccnc12 | -1.8 | -5.5 | -0.3 | 67.0* | 39.5 | 3.72µM*
CC(=O)Nc1ccnc(-c2cccnc2)n1 | -1.6 | 3.1 | 0.0 | -6.1 | 8.2 | nt
O=C1C=C(Nc2ccccc2O)c2ccccc2C1=O | -6.2 | -17.6 | 12.5* | 22.2 | -16.2 | nt
COc1ccc(NC(=O)c2ccccn2)cc1OC | -5.3 | -0.6 | 0.2 | nt | -6.0 | nt
CC1CC(C)CN(S(=O)(=O)c2ccc(C(=O)Nc3nnc(C4=COCCO4)o3)cc2)C1 (configuration not stated) | nt | nt | nt | nt | nt | nt | ARNT Alpha ctr-2=>136
CO[C@@H]1CN(C)C(=O)c2cc(NS(=O)(=O)CC(F)(F)F)ccc2OC[C@@H](C)N(C(=O)c2ccc3c(c2)OCO3)C[C@@H]1C | nt | nt | nt | 51.3* | nt | 22.3µM*
O=C(C[C@H]1C=C[C@@H](NC(=O)c2cccc(F)c2)[C@@H](CO)O1)Nc1nccs1 | nt | nt | nt | 5.6 | nt | nt
Cc1noc(C)c1NC(=O)Nc1ccc2c(c1)C(=O)N([C@@H](C)CO)C[C@H](C)[C@@H](CN(C)S(=O)(=O)c1ccc(Cl)cc1)OCCCC[C@@H](C)O2 | nt | nt | nt | -6.8 | nt | nt
CC(C)C(=O)NC(c1ccco1)c1cc(Cl)c2cccnc2c1O (configuration not stated) | nt | nt | nt | nt | nt | nt | ARNT Alpha ctr-2=43.1*
O=C(C[C@H]1CC[C@@H](NC(=O)c2ccc3c(c2)OCO3)[C@H](CO)O1)NC1Cc2ccccc2C1 | nt | nt | nt | -19.0 | nt | nt
C#CCOc1ccc(OC)cc1C(c1c(C)[nH][nH]c1=O)c1c(C)[nH][nH]c1=O | 19.4 | 3.2 | 0.1 | 36.6* | -0.7 | 1.9%
C[C@H](NC(=O)N(C)C[C@H]1OCc2ccccc2-c2c(n(C)c3ccccc23)C(=O)N([C@@H](C)CO)C[C@@H]1C)c1ccccc1 | nt | nt | nt | 2.8 | nt | nt
COC(=O)c1ccc(Cn2nnc3c(=O)[nH]c(C4CCCN(S(=O)(=O)c5ccccc5)C4)nc32)cc1 (configuration not stated) | -5.1 | 0.4 | 0.5 | -2.9 | 60.9* | nt
